Assay outcomes: PubChem, several laboratories
TIM10 inh = inhibits growth of TIM10 yeast strain; S. cerevisiae TIM10 strain growth, BacTiter-Glo luminescence, 24 h; 1.4% of 330,000 active; inhibition, % at 10 µM; AID 463195;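 active means inhibition of 40% or more at the single tested concentration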;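 further: wild-type TIM10 isogenic control strain grown at permissive 25 °C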
SKKanGAS inh = blocks kanamycin growth of S. pyogenes SKKanGAS strain; BacTiter-Glo, 6 h; inhibition, % at 7.5 µM; 1.3% of 300,000 active;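 active means mean replicate score, as percent of positive control median, at least 50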;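 further: strain carries kanamycin resistance gene driven by streptokinase promoter and grows in 40 µg/ml kanamycin; loss of luminescence reflects streptokinase promoter inhibition or plain growth inhibition; 0% = median of DMSO wells and 100% = positive control at its reference dose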
PfHsp90 yeast 2 = reduces growth (ATP signal) of yeast expressing P. falciparum Hsp90; inhibition, % at 9.4 µM; S. cerevisiae expressing PfHsp90, BacTiter-Glo ATP, 48 h; yeast lacking PDR1 and PDR3 efflux regulators; 0.32% of 310,000 active;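 active means every replicate shows inhibition above about 80%, whatever the replicate mean, limit read from the data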;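 further: 0% = DMSO neutral controls and 100% = 20 µM radicicol positive controls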
EBI2 block = blocks human EBI2 receptor beta-arrestin signaling; EBI2 beta-arrestin recruitment, luminescence, 7a,25-OHC stimulated; inhibition, % at 5 µM; 0.81% of 360,000 active; AID 651636; in the data active means inhibition above about 38%;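 further: enzyme fragment complementation signal reports receptor beta-arrestin coupling in cells; 0% = agonist plus DMSO wells and 100% = wells without agonist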
Target sequence (P32249 whole entry, looked up, the tested form may be a part): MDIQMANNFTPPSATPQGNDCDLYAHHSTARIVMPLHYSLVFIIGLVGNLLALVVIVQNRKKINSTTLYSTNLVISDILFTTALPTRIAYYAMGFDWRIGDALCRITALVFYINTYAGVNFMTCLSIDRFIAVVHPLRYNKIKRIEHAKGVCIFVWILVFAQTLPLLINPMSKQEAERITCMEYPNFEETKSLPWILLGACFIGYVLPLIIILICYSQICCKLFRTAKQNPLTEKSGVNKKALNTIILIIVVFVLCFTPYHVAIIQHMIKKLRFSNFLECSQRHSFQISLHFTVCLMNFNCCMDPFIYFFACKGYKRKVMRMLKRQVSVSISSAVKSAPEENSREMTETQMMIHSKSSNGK
tim23-1 inh = inhibits growth of tim23-1 mutant yeast; S. cerevisiae tim23-1 growth, BacTiter-Glo luminescence, 24 h; inhibition, % at 20 µM; 1.3% of 330,000 active;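 active means growth inhibition of the mutant yeast at or above 50%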;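 further: temperature-sensitive mutant grown at 25 °C; plate controls were DMSO-treated mutant yeast for no effect and medium wells lacking yeast for full effect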
tim10-1 inh = inhibits growth of tim10-1 mutant yeast; S. cerevisiae tim10-1 ts strain growth, BacTiter-Glo, 24 h; inhibition, % at 20 µM; 2.2% of 330,000 active; AID 463190;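 active means inhibition of at least 40%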;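 further: mutant grown at 25 °C; 0% = DMSO wells with yeast and 100% = wells holding no yeast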
tim10-1 confirm = tim10-1 yeast growth inhibition, confirmed. shares compounds with tim10-1 inh. AID 463213. 56% of 7,400 active. S. cerevisiae tim10-1 ts strain growth, BacTiter-Glo, 24 h. inhibition, % at 20 µM;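 active means inhibition of yeast growth at or above a set limit in either of two repeat tests at 20 µM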;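 further: tim10-1 mutant grown at permissive 25 °C to find synthetic lethal compounds; 0% = DMSO yeast wells and 100% = medium wells without yeast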
tim10 confirm = TIM10 yeast growth inhibition, confirmed. shares compounds with TIM10 inh. S. cerevisiae tim10 strain growth, BacTiter-Glo luminescence, 24 h. 63% of 4,600 active. inhibition, % at 10 µM;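 active means inhibition of yeast growth at or above a set limit in either of two replicates at 10 µM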;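 further: this counterscreen used the strain with wild-type TIM10; 0% = yeast with DMSO and 100% = medium wells lacking yeast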
tim23-1 conf = confirmation of tim23-1 mutant yeast growth inhibitors | AID 463218 | shares compounds with tim23-1 inh | S. cerevisiae tim23-1 growth, BacTiter-Glo luminescence, 24 h | 83% of 4,400 active | inhibition, % at 20 µM;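 active means inhibition above about 39% in either of two replicate wells at 20 µM, limit read from the data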;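 further: temperature-sensitive tim23-1 mutant grown at 25 °C; 0% = DMSO wells with yeast and 100% = medium wells without yeast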
* = called active by the depositor; . = not tested or not shown. An excerpt weighted towards active compounds, which were near 4.7% of everything screened.

SMILES	TIM10 inh	SKKanGAS inh	PfHsp90 yeast 2	EBI2 block	tim23-1 inh	tim10-1 inh	tim10-1 confirm	tim10 confirm	tim23-1 conf
CC1CCCCC1NC(=S)Nc1ccc(SC(F)F)cc1 (configuration not stated)	70*	42	.	14	53*	66*	65*	64*	39
Cc1c([N+](=O)[O-])oc2c1C(=O)NCCC2	.	.	.	-2	.	.	.	.	.
O=C(Nc1ccc2oc(-c3ccccc3)nc2c1)c1ccco1	64*	-15	36	7	51*	39	.	-3	79*
Cc1ccccc1OCCCN1C(=O)C(=O)c2cccc(C)c21	26	-1	0	12	74*	54*	39*	.	27
O=C(/C(=C/c1ccc(Cl)cc1)c1nc2ccccc2[nH]1)c1ccccc1	51*	32	98*	50*	51*	42*	38*	35*	58*
COc1cccc2cc(C(=O)CS(=O)(=O)c3ccc(C(C)(C)C)cc3)c(=O)oc12	31	0	5	-7	52*	48*	17	.	54*
Cc1cc(OC(C)C(=O)N(Cc2ccco2)C2CCS(=O)(=O)C2)ccc1Cl (configuration not stated)	0	-5	20	-1	3	2	.	.	.
COC(=O)C(C)NC(=O)c1cn(-c2ccccc2OC)c(=O)c2ccccc12 (configuration not stated)	-10	-2	24	6	7	-5	.	.	.
CC(C)N(C)CCOC(=O)C1COc2ccccc2O1 (configuration not stated)	6	-9	27	0	12	11	.	.	.
Cc1nc2c(-c3ccc(F)cc3)cnn2c(N)c1-c1ccccc1	45*	19	8	14	74*	46*	35*	52*	42*
COc1ccc(C(=O)Nc2ccccc2C(=O)N/N=C/c2ccco2)cc1	47*	1	42	-6	72*	67*	68*	43*	72*
COc1ccccc1N1CCN(c2ncnc3sc(C(=O)NCC4CCCO4)c(C)c23)CC1 (configuration not stated)	5	24	8	10	16	27	.	.	.
O=C(COC(=O)CC1CCCC1)Nc1ccc(Cl)cc1	26	.	.	5	62*	36	.	.	55*
CC(C)(C)C(=O)NC(=S)NCc1ccccc1	-2	2	1	-7	17	24	.	.	.
O=C(c1cc(COc2c(F)cccc2F)on1)N1CCC(c2ccccc2F)C1 (configuration not stated)	-8	13	-29	5	17	10	.	.	.
Cc1nc(NC(=O)CSc2nnnn2Cc2ccccc2)sc1C	23	-4	2	4	7	27	.	.	.
C=C1CCc2c([nH]c3ccc(OCC(C)C)cc23)C1=O	38	-4	-8	9	59*	47*	23	.	57*
O=C(CC1C(=O)N(c2ccccc2)C(=S)N1c1ccccc1)c1ccccc1 (configuration not stated)	49*	-2	5	3	52*	47*	42*	40*	53*
COc1ccc(-[n+]2c(C)cc(/C=C3\Sc4ccccc4N3C)cc2C)cc1	66*	40	-28	16	82*	77*	76*	67*	84*
COc1ccc(CCNC(=S)NC(=O)c2ccccc2)cc1OC	53*	-9	3	-3	56*	48*	39*	31*	44*
Cc1oc(-c2ccccc2Cl)nc1CS(=O)CC(=O)NCc1ccc2c(c1)OCO2 (configuration not stated)	-2	-14	2	-19	5	20	.	.	.
CC(C)(C)c1nn(-c2ccccc2)c2[nH]c(=O)c(CNc3ccc4c(c3)OCCO4)cc12	56*	19	121*	19	83*	68*	65*	44*	83*
COCCN(CCOC)c1nc(-c2ccc(C)cc2)nc2ccccc12	-1	4	12	7	35	24	.	.	.
C[C@@H]1CC=C[C@H]2[C@H]1C(=O)N(Cc1ccccc1)[C@H]2c1ccc2ccccc2c1Br	65*	57*	-38	-8	64*	69*	73*	56*	71*
CCCCN(C(C)=O)c1c(CC)nc2ccc(C(=O)NCCCN(C)C)cn12	.	.	.	-2	.	.	.	.	.
SMILES	TIM10 inh	SKKanGAS inh	PfHsp90 yeast 2	EBI2 block	tim23-1 inh	tim10-1 inh	tim10-1 confirm	tim10 confirm	tim23-1 conf
O=C(NCc1ccccc1)c1[nH]c(C(F)(F)F)nc1-c1ccccc1	.	.	.	-10	.	.	.	.	.
COc1ccc(NC(=O)/C(Cl)=C(/Cl)S(=O)Cc2ccccc2Cl)cn1 (configuration not stated)	55*	.	107*	.	79*	42*	23	84*	21
COc1ccc(-c2nc(-c3ccccc3)c(-c3cccs3)[nH]2)cc1OC	34	-15	-8	19	55*	41*	34*	.	63*
O=C(Nc1ccccc1C(=O)N/N=C/c1ccncc1)c1ccccc1	62*	32	55	-8	77*	68*	68*	36*	70*
O=C(N/N=C/C(Cl)=C\c1ccccc1)c1ccco1	-37	-1	16	0	33	-98	.	.	.
CC(C)c1ccc(S(=O)(=O)/N=C2\C=C(NS(=O)(=O)c3ccccc3)C(=O)c3ccccc32)cc1	.	1	-65	11	.	.	.	.	.
CC(C)NC(=O)C(c1ccc(F)cc1)N(C(=O)CCC(=O)Nc1ccccn1)c1cccc(F)c1 (configuration not stated)	13	0	4	-1	4	-3	.	.	.
Cc1ccc(-n2nc3c(c2NC(=O)c2cc4ccccc4o2)CS(=O)(=O)C3)cc1	32	0	-16	10	51*	40*	29	.	47*
O=C(Cc1cccc(NC(=O)C2CCN(C(=O)CCc3ccccc3)CC2)c1)Nc1cccc(C(=O)N2CCCCC2)c1	.	.	-14	8	.	.	.	.	.
Cc1nnnn1/C(=C\c1ccccc1)C(=O)OCC(=O)Nc1ccc(Cl)cc1F	96*	-12	-110	-36	80*	44*	22	75*	40*
CCOc1ccccc1CNC(=O)Cn1ccc2cc(S(=O)(=O)N3CCCC3)ccc21	1	0	-81	-10	4	8	.	.	.
CC(C)Cc1nc2oc3c(Cl)ncnc3c2c2c1CCC2	37	-9	-37	48*	55*	50*	36*	.	55*
CC1CCN(C(=O)C(=O)Nc2sc3c(c2C(N)=O)CC(C)(C)OC3)CC1	-4	-1	2	4	4	10	.	.	.
Cc1ccc(N2C(=O)CC(Sc3nccc(C)n3)C2=O)cc1 (configuration not stated)	3	0	-42	2	4	-12	.	.	.
COc1ccc(Cl)cc1C(=O)NC(=S)Nc1ccccc1N1CCOCC1	9	6	-4	9	24	15	.	.	.
Oc1ccc2ccccc2c1CNc1ccc(Br)cn1	37	8	2	3	61*	46*	63*	.	68*
